Measured values as given in article PMC8384837, “Expanding the binding specificity for RNA recognition by a PUF domain”.

Each sequence was assayed against PUM1 PUF domain R3-ARC (Homo sapiens, UniProt Q14671 828-1176, C935A;Q939C) (assay: yeast three-hybrid, YBZ-1, SC-Leu-His + 0.5 mM 3-AT, 4 days). Settings: tags: N-Gal4 AD-HA kept; label: inside an RPR1-promoter hybrid RNA with tandem MS2 sites; ssRNA.
How it was run: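 Each repeat of the Pumilio-1 PUF domain was randomized at its three base-contacting residues, and these libraries were co-expressed from a centromeric plasmid with matching RNA elements in strain YBZ-1. After four days on SC-Leu (input) or SC-Leu-His + 0.5 mM 3-AT (selection), the repeat regions were PCR-amplified and Illumina-sequenced. The interaction score compares variant frequency between input and selection as a log change, computed in log2 with a pseudocount of 1 for absent variants.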
For “GGCUAGAACUAGUGGAUCCCCCGGCGCCCGGCGGCUCGAGCCCGGGUAAGUGUAAAUAGUCUGCAUGCCGCCGGGCGCCAUGCCUGCAGGUCGACUCUAGAAAACAUG”, the binding signal was 3.8 log2 enrichment (interaction score). “GGCUAGAACUAGUGGAUCCCCCGGCGCCCGGCGGCUCGAGCCCGGGUAAGUGUAAUUAGUCUGCAUGCCGCCGGGCGCCAUGCCUGCAGGUCGACUCUAGAAAACAUG” was tested, and the binding signal was 1.82 log2 enrichment (interaction score). “GGCUAGAACUAGUGGAUCCCCCGGCGCCCGGCGGCUCGAGCCCGGGUAAGUGUAAGUAGUCUGCAUGCCGCCGGGCGCCAUGCCUGCAGGUCGACUCUAGAAAACAUG” was tested, and the binding signal was 0.43 log2 enrichment (interaction score).
